Records with an inconclusive call do not appear. Calls of active or inactive are those of the source. Unless noted, calls come from the whole dose curve; as a rule, active = well fitted curve in the direction sought with a large enough effect in the repeat runs; inconclusive = weak or mixed curves; inactive = no such curve, though single readings can be large; an effect the other way counts as inactive or inconclusive.
Experiments:
[1] = qHTS RealTime-Glo MT Cell Viability Assay in HEK293 cells - 24 hour (AID 1224886); note: top concentration of the series differs between compounds; nearly all actives have a fitted effect of over 50% in size
Summary of the method: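 HEK293 cells were seeded at 600 cells/well together with NanoLuc luciferase and cell-permeant prosubstrate, preincubated 5 h at 37 C/5% CO2, then given compound in DMSO by pintool. Luminescence from viable-cell prosubstrate reduction was read repeatedly over 40 h.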

[2] = qHTS RealTime-Glo MT Cell Viability Assay in HEK293 cells - 8 hour (AID 1224887); note: top concentration of the series differs between compounds; nearly all actives have a fitted effect of over 50% in size
Summary of the method: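 Real-time viability in HEK293: signal arises when living cells convert a prosubstrate for NanoLuc in the medium, so luminescence tracks viable cell number. Compound (23 nL, DMSO) added 5 h post-seeding; kinetic reads at 0–40 h, 37 C.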

[3] = A CellTox Green Cytotoxicity Assay to monitor cytotoxicity in HEK293 cells - 16 hour (AID 1224888); note: nearly all actives have a fitted effect of over 35% in size
Summary of the method: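 Cells (HEK293, 600/well) and dye reagent are dispensed together. After 5 h at 37 C, 23 nL compound is pinned in. Plates stay at 37 C for 40 h with fluorescence read at 0h, 8h, 16h, 24h, 32h and 40h.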

[4] = qHTS RealTime-Glo MT Cell Viability Assay in HepG2 cells - 0 hour (AID 1224889); note: nearly all actives have a fitted effect of over 50% in size
Summary of the method: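 HepG2 cells were seeded at 600 cells/well together with NanoLuc luciferase and a cell-permeant prosubstrate, preincubated 5 h at 37 C/5% CO2, then pin-dosed with compounds in DMSO. Nonlytic luminescence from viable cells was read at each time point.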

[5] = A CellTox Green Cytotoxicity Assay to monitor cytotoxicity in HepG2 cells - 8 hour (AID 1224890); note: nearly all actives have a fitted effect of over 45% in size
Summary of the method: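 Cells and non-lytic dye reagent are dispensed together (600 HepG2 cells/well) and incubated 5 h before DMSO compound transfer. Kinetic fluorescence is then recorded in the same wells during 40 h at 37 C.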

[6] = qHTS assay to identify small molecule antagonists of the estrogen receptor alpha (ER-alpha) signaling pathway using the BG1 cell line in the presence of 0.1 nM 17-beta-estradiol - cell viability counter screen (AID 1259241); note: nearly all actives have a fitted effect of over 40% in size
Summary of the method: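 Cells were plated and left 24 hr, compounds in DMSO were pinned in, 17beta-estradiol was added to 0.1 nM final, and after 22 hr CellTiter-Fluor reagent was added for 30 min before fluorescence was read.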

[7] = qHTS assay to identify small molecule antagonists of the androgen receptor (AR) signaling pathway using the MDA cell line in the presence of 0.5 nM R1881 - cell viability counter screen (AID 1259242); note: nearly all actives have a fitted effect of over 45% in size
Summary of the method: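 Steps: plate MDA-kb2 cells, rest 5 hr at 37C without CO2; pin in compounds in DMSO; add R1881 to 0.5 nM final; incubate 16 hr; add CellTiter-Fluor, 30 min; read fluorescence.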

[8] = qHTS assay to identify small molecule HDAC inhibitors (AID 1259364);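 note: wild-type HCT-116 cells with endogenous class I/II HDAC activity; top concentration of the series differs between compounds; nearly all actives have a fitted effect of over 45% in size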
Summary of the method: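 Cells (HCT-116, wild type) are seeded at 1,500 per well, incubated overnight, treated with compound in DMSO for 2 hr, then developed with HDAC-Glo I/II reagent for 30 min at room temperature.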

[9] = qHTS assay to identify small molecule HDAC inhibitors - cell viability counter screen (AID 1259365); note: series mostly up to about 92 µM; nearly all actives have a fitted effect of over 50% in size
Summary of the method: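 Counter screen in wild-type HCT-116 cells: compounds dissolved in DMSO are pin-transferred onto overnight-plated cells and left 2hr at 37C. ATP-based CellTiter-Glo luminescence then measures viable cells.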

[10] = qHTS assay to identify small molecule antagonists of the sonic hedgehog signaling (Shh) pathway - cell viability counter screen (AID 1259367); note: nearly all actives have a fitted effect of over 55% in size
Summary of the method: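 Cytotoxicity was assessed in parallel with Shh reporter activity by measuring live-cell protease fluorescence (CellTiter-Fluor) in NIH/3T3 cells stably carrying Gli1-Luc, treated with compound under conditioned medium stimulation for 23 hr plus 1 hr reagent incubation.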

[11] = qHTS assay to identify small molecule agonists of the sonic hedgehog signaling (Shh) pathway (AID 1259368; calls by dose curve;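 note: NIH/3T3-derived 3T3Gli1-Luc cells carrying a stable Gli1-driven firefly luciferase reporter; series mostly up to about 92 µM; nearly all actives have a fitted effect of over 15% in size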)
Summary of the method: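 Cells of a mouse NIH/3T3 clone stably expressing luciferase under the Gli1 transcriptional response element are exposed to test chemicals for 24 hr at 37 C. Pathway activation is detected as a rise in luminescence.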

[12] = qHTS assay to identify small molecule antagonists of the sonic hedgehog signaling (Shh) pathway (AID 1259369; calls by dose curve; note: nearly all actives have a fitted effect of over 45% in size)
Summary of the method: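 Cells are plated and held 4hr at 37 C, compounds (DMSO) are pinned in, conditioned medium is added to stimulate the pathway, and after 24hr luciferase reagent is added for 30min before luminescence is read.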

[13] = target: Estrogen receptor beta (Homo sapiens) (UniProt Q92731); assay: qHTS assay to identify small molecule agonists of the estrogen receptor beta (ER-beta) signaling pathway (AID 1259377; active = well fitted activation curve with a large enough effect in the signal ratio in the repeat runs, not every such curve was filed as active; the % refers to the signal ratio)
Summary of the method: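 Agonist mode cell assay in GripTite HEK293T cells expressing an ER-beta fusion that drives beta-lactamase from an Upstream Activator Sequence; 16 hr compound exposure at 37C, then 2 h LiveBLAzer B/G FRET substrate at room temperature, fluorescence read-out.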

[14] = target: Estrogen receptor beta (Homo sapiens) (UniProt Q92731); assay: qHTS assay to identify small molecule antagonists of the estrogen receptor beta (ER-beta) signaling pathway (AID 1259378; active = well fitted inhibition curve with a large enough effect in the signal ratio in the repeat runs, not every such curve was filed as active; the % refers to the signal ratio)
Summary of the method: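 ER-beta-UAS-bla HEK293T (GripTite) cells in 2% charcoal-stripped FBS medium were preincubated 6 hr at 37C, dosed with compound, then stimulated with 1 nM E2 (final) for 16 hr; beta-lactamase reporter read by B/G FRET fluorescence after 2 hr substrate loading.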

[15] = qHTS assay to identify small molecule agonists of the androgen receptor (AR) signaling pathway in the presence of an antagonist - cell viability counter screen (AID 1259379);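 note: MDA-kb2 human breast cancer cells carrying an MMTV luciferase reporter; series mostly up to about 92 µM; nearly all actives have a fitted effect of over 25% in size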
Summary of the method: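 Cytotoxicity is assessed by CellTiter-Fluor in MDA-kb2 cells carrying an MMTV-driven luciferase reporter. Cells receive 3.0uM nilutamide plus compounds at 15 concentrations and incubate 16 hr at 37C without CO2 before fluorescence reading.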

[16] = target: Estrogen receptor (Homo sapiens) (UniProt P03372); assay: qHTS assay to identify small molecule antagonists of the estrogen receptor alpha (ER-alpha) signaling pathway using the BG1 cell line in the presence of 0.1 nM 17-beta-estradiol (AID 1259244); note: nearly all actives have a fitted effect of over 50% in size
Summary of the method: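 Antagonist mode: compounds in DMSO are pinned onto VM7Luc4E2 reporter cells, 0.1 nM final 17beta-estradiol is added, and after 22 h at 37C luciferase luminescence is measured with ONE-Glo.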

[17] = qHTS assay to identify small molecule phospholipidosis (PLD) inducers (AID 1259344; active = well fitted curve in the direction sought with a large enough effect; an effect the other way counts as inactive or inconclusive)
Summary of the method: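 Cells (HepG2, 900 per well) attach for 4 h, receive LipidTOX Red and compound together, incubate 24 h at 37 C, are fixed 30 min with paraformaldehyde/Hoechst, then imaged at one site per well.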

[18] = qHTS assay to identify small molecule agonists of the sonic hedgehog signaling (Shh) pathway - cell viability counter screen (AID 1259366); note: nearly all actives have a fitted effect of over 50% in size
Summary of the method: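 Cells are plated at 2,000 per well and left 4hr at 37C, 5% CO2 before compound addition. After 23hr of treatment, CellTiter-Fluor reagent is added for 1hr at 37C and fluorescence is measured.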

[19] = target: Androgen receptor (Homo sapiens) (UniProt P10275); assay: qHTS assay to identify small molecule antagonists of the androgen receptor (AR) signaling pathway using the MDA cell line in the presence of 0.5 nM R1881 (AID 1259243); note: nearly all actives have a fitted effect of over 50% in size
Summary of the method: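 Stably transfected MDA-kb2 cells express luciferase from an MMTV promoter bearing both AR and GR response elements. Compounds plus 0.5 nM R1881 (final) were incubated 16 hr at 37C without CO2, then luminescence measured.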

Measured: Potency

Chain of Estrogen receptor (Homo sapiens) (P03372 whole entry, looked up): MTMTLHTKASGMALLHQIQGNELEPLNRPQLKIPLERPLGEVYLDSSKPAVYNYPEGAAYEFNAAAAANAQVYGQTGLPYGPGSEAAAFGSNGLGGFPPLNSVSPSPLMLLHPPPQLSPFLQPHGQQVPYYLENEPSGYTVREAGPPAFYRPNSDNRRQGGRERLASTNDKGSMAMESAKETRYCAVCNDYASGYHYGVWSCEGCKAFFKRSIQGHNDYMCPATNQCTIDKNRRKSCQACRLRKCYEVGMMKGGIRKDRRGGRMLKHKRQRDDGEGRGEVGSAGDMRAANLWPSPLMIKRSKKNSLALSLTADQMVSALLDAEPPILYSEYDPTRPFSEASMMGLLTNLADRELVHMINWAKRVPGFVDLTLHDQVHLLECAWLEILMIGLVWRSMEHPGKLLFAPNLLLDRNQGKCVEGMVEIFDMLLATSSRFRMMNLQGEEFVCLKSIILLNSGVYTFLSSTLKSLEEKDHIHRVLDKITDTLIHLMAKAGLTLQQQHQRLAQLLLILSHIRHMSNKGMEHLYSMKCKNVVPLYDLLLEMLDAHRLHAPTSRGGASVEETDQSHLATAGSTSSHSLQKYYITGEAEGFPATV
Chain of Estrogen receptor beta (Homo sapiens) (Q92731 whole entry, looked up, the tested form may be a part): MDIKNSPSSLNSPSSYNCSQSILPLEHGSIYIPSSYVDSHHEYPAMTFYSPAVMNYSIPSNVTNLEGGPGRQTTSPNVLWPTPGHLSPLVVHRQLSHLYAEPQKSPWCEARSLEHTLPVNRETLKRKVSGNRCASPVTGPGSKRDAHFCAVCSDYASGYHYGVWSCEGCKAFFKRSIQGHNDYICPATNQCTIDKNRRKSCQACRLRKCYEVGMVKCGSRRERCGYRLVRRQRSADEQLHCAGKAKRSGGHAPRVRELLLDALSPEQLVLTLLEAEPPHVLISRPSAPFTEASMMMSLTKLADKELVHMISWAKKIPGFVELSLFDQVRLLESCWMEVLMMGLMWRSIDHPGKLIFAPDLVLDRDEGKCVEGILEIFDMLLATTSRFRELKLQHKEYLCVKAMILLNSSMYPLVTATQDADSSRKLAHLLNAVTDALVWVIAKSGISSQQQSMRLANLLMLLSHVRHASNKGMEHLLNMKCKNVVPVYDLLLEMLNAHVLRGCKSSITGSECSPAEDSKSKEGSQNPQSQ
Chain of Androgen receptor (Homo sapiens) (P10275 whole entry, looked up): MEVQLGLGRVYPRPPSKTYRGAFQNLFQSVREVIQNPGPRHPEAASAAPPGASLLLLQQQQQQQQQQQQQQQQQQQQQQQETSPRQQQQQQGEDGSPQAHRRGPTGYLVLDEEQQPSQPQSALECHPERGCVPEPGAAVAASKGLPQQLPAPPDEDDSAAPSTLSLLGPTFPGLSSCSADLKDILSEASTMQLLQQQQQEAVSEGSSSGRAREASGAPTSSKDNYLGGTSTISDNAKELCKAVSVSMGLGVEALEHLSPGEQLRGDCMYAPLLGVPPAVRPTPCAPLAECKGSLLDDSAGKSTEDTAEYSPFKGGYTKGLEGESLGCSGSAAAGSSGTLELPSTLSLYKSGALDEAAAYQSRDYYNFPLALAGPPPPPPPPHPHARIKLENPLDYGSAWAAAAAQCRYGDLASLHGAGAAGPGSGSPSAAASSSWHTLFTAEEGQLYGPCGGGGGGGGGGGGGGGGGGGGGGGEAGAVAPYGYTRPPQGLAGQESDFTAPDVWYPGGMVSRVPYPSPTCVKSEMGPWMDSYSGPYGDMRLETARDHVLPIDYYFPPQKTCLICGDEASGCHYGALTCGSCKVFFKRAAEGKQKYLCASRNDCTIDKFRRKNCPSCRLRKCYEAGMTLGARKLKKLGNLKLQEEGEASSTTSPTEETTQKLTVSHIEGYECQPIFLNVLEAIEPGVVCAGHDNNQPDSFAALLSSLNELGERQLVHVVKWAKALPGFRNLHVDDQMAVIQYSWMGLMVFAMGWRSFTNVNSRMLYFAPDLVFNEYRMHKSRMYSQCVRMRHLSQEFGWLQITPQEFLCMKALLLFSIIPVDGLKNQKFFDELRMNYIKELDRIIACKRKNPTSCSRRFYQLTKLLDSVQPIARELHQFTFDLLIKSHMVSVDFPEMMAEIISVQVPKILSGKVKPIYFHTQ

O=C(CC(C(=O)OC1CCCCC1)S(=O)(=O)O)OC1CCCCC1 (centres undefined)
not listed: [16] | [17] | [18] | [19]
inactive: all other assays above

CC1=CCC2CC1C2(C)C (centres undefined)
not listed: [15] | [19]
inactive: all other assays above

O=C(O)CCCC[C@@H]1SC[C@@H]2NC(=O)N[C@@H]21
not listed: [3] | [18] | [19]
inactive: all other assays above

OCc1cccnc1
not listed: [3] | [13] | [14] | [19]
inactive: all other assays above

O=C(O)c1cc(=O)c2c(OCC(O)COc3cccc4oc(C(=O)O)cc(=O)c34)cccc2o1
not listed: [18] | [19]
inactive: all other assays above

CCCCCCCCCCCCCCO
not listed: [15] | [17] | [19]
inactive: all other assays above

O=C(Oc1ccccc1)c1ccccc1
not listed: [3] | [16] | [17] | [18] | [19]
inactive: all other assays above

O=C=NCCCCCCN=C=O
not listed: [17] | [19]
inactive: all other assays above

CCCCN(CCCC)CCCC
not listed: [17] | [18] | [19]
inactive: all other assays above

Cc1ccc(N(C)C)cc1
not listed: [3] | [17] | [18]
inactive: all other assays above

CCCCCC/C(C=O)=C\c1ccccc1
not listed: [16] | [17] | [19]
inactive: all other assays above

O=C(O)[C@H](O)[C@@H](O)[C@H](O)[C@H](O)CO
not listed: [3] | [13] | [14] | [16] | [19]
inactive: all other assays above

Reference: PubChem BioAssay (Tox21)
